This passage reports composite z-score, z-score and composite Z-score results from PubChem BioAssay.

The subject of assay [1] is Human papillomavirus type 1a protein E7 (residues 44-93). Kind of assay: small molecules binding HPV E7 44-93 – biochemical, small-molecule microarray, residues 44-93, 635 nm fluorescence, primary screen (AID 1108).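 Also: E7 fragment applied at 1 µg/mL in TBST for 1 h at 4 C; score combines spot fluorescence with its signal to noise ratio.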 Conditions: fluorescence 635 nm, higher = more signal.
Assay [2] is described as follows: hepatitis C replication reporter changes, two-sided – Huh7 cells, luciferase reporter, HCV replication inhibitor project, primary screen (AID 1109).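 Also: huh7 hepatoma cells harbouring a luciferase neomycin HCV replicon reporter; luciferase luminescence as measure of HCV replicon replication; test concentration not given here.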 Conditions: Huh7 HCV replicon luciferase reporter, 48 h; higher = more signal.
Assay [3] concerns the target Left-right determination factor 2 (Homo sapiens) (UniProt O00292). Kind of assay: small molecules binding LEFTY2 protein – biochemical, small-molecule microarray, 635 nm fluorescence scan, primary screen (AID 1110). The settings on record: higher = more signal.
Assay [4] has as its target Calmodulin-1 (Homo sapiens) (UniProt P0DP23). Kind of assay: small molecules binding calmodulin-1 with EGTA – biochemical, small-molecule microarray, Cy5-labelled CALM1, profiling panel (AID 1111).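 Also: labelled calmodulin applied in Tris saline Tween buffer holding calcium plus EGTA and DTT.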 Conditions: Cy5-CALM1 binding fluorescence, higher = more signal.
Assay [5] has the same target. The experiment in a line: small molecules binding Ca-loaded calmodulin-1 – biochemical, small-molecule microarray, Cy5-labelled CALM1, plus calcium, artefact control for SMM control-protein annotation, profiling panel (AID 1112).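 Also: score merges spot fluorescence with signal to noise from triplicate slides.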 Conditions: Cy5-CALM1 binding fluorescence, higher = more signal.
A short description of assay [6]: probe aWnt5a binding to arrayed compounds – biochemical, biotinylated probe, 635/667 nm fluorescence, primary screen (AID 1113).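 Also: score merges 667 nm fluorescence intensity with signal-to-noise per printed feature.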 Conditions: small-molecule microarray, higher = more signal.
Assay [7] is described as follows: probe aShh binding to arrayed compounds – biochemical, biotinylated probe, 635/667 nm fluorescence, primary screen (AID 1114).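 Also: probe is biotin-labelled aShh protein from a stem cell growth factor screen; measures binding of labelled protein to compounds printed on the slide; score merges feature fluorescence at 667 nm with signal-to-noise.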 Conditions: small-molecule microarray, higher = more signal.
A short description of assay [8]: probe aNog binding to arrayed compounds – biochemical, biotinylated probe, 635/667 nm fluorescence, primary screen (AID 1115).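 Also: probe is biotinylated aNog protein used at 0.15 µg/mL for 1 h at 4 C; z-score combines 667 nm fluorescence of each spot with its signal to noise.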 Conditions: small-molecule microarray, higher = more signal.
Assay [9] has as its target Torsin-1A-interacting protein 1 (Homo sapiens) (UniProt Q5JTV8). The experiment in a line: compound microarray binding of lysate hLAP1 – cell lysate, small-molecule microarray, COS7 lysate, 635/667 nm fluorescence, primary screen (AID 1116). The settings on record: 635 nm fluorescence, higher = more signal.
For assay [10], the target named is Alpha-bungarotoxin (Bungarus multicinctus) (UniProt P60615). Kind of assay: compounds binding labelled alpha-BTX control protein – biochemical, small-molecule microarray, Alexa647 label, 635/667 nm fluorescence, artefact control for SMM control protein annotation, profiling panel (AID 1117). The settings on record: alpha-BTX-A647 binding fluorescence, higher = more signal.

The target of the next assay is Albumin (Bos taurus) (UniProt P02769). Kind of assay: compounds binding labelled BSA control protein – biochemical, small-molecule microarray, Alexa647 label, 635/667 nm fluorescence, artefact control for SMM control protein annotation, profiling panel (AID 1118).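 Also: score merges 667 nm emission intensity and signal-to-noise per printed compound spot.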 The settings on record: BSA-A647 binding, fluorescence 635 nm, higher = more signal.
Assay [11] can be described thus: probe aXIP binding to arrayed compounds – biochemical, NeuroSMM set, 635/667 nm fluorescence, primary screen (AID 1119).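 Also: probe is the protein aXip251-270 applied at 1 µg/mL to compound-printed slides; binding of probe to printed compounds measured as 667 nm fluorescence plus signal to noise.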 The settings on record: small-molecule microarray, higher = more signal, called active from +8 up or from −8 down.
A short description of assay [12]: probe aNOTCH3 binding on compound microarray – biochemical, small-molecule microarray, 635/667 nm fluorescence, primary screen (AID 1120).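 Also: probe is a biotin-tagged antibody raised against NOTCH3 rather than NOTCH3 protein; score merges spot fluorescence near 667 nm with spot signal to noise.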 The settings on record: higher = more signal.
A short description of assay [13]: probe aNOTCH2 binding on compound microarray – biochemical, small-molecule microarray, 635/667 nm fluorescence, primary screen (AID 1121).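 Also: score merges feature fluorescence read at 667 nm with its signal to noise.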 The settings on record: higher = more signal.
The target in assay [14] is Carbonic anhydrase 2 (Homo sapiens) (UniProt P00918). Kind of assay: compounds binding carbonic anhydrase 2 – biochemical, small-molecule microarray, Alexa647-labelled CAII, profiling panel (AID 1122). Conditions: CAII-A647 binding fluorescence, higher = more signal.
A short description of assay [15]: COS7 lysate on small-molecule microarray, probe aHis, 635 nm (AID 1123).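 Also: z-score combines 667nm fluorescence intensity with signal-to-noise per printed compound spot.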 Conditions: COS7 cell lysate, fluorescence, higher = more signal.
A short description of assay [16]: probe aLAP1 signal on lysate-treated microarray – cell lysate, small-molecule microarray, COS7 lysate, primary screen (AID 1124).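 Also: lysate comes from COS7 cells expressing LAP1 and is applied at 0.3 µg/mL; score merges spot fluorescence near 667 nm with signal-to-noise over triplicate slides.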 The settings on record: probe aLAP1, fluorescence, higher = more signal.
In a further assay the test system is Sam68 (KHDRBS1). The experiment in a line: compounds binding KHDRBS1 protein – biochemical, small-molecule microarray, 635 nm fluorescence, primary screen (AID 1125).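 Also: score merges 667 nm channel intensity with signal to noise over triplicate slides.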 Conditions: higher = more signal.
The subject of assay [17] is Chordin-like protein 2 (CHRDL2). The experiment in a line: compounds binding chordin-like 2 – biochemical, small-molecule microarray, 635 nm fluorescence, primary screen (AID 1126).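 Also: printed compound slides probed with Chrdl2 protein at 4 µg/mL for 1 h at 4 C; score merges 667 nm emission intensity with signal to noise over three replicate slides.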 Conditions: fluorescence 635 nm, higher = more signal.
Assay [18] deals with Concanavalin-A (Canavalia ensiformis) (UniProt P02866). Kind of assay: compounds binding concanavalin A lectin – biochemical, small-molecule microarray, Alexa647 label, 635 nm, artefact control for SMM control protein annotation, primary screen (AID 1127).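 Also: z combines 667 nm emission intensity with signal-to-noise across three replicate slides.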 The settings on record: ConA-A647 binding fluorescence, higher = more signal.

Active and inactive are the calls of the source.

Chain of Left-right determination factor 2 (Homo sapiens) (O00292 whole entry, looked up): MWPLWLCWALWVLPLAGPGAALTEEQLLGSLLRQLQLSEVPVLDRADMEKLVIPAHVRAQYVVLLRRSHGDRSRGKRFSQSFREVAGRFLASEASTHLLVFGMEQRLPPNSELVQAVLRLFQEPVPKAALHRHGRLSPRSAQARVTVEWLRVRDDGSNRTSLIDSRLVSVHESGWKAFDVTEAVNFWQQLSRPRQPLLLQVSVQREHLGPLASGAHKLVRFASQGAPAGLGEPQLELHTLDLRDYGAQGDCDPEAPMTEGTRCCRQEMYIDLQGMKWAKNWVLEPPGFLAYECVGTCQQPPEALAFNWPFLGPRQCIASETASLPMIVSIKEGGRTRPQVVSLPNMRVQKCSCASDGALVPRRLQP
Chain of Concanavalin-A (Canavalia ensiformis) (P02866 whole entry, looked up): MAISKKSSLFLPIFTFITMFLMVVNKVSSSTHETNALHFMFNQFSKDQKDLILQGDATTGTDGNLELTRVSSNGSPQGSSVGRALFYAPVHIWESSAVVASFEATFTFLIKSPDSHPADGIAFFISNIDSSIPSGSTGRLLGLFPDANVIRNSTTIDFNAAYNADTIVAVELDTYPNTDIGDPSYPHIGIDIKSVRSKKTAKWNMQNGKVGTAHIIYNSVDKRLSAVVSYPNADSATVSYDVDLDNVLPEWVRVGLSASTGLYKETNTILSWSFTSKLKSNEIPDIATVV
Chain of Albumin (Bos taurus) (P02769 whole entry, looked up): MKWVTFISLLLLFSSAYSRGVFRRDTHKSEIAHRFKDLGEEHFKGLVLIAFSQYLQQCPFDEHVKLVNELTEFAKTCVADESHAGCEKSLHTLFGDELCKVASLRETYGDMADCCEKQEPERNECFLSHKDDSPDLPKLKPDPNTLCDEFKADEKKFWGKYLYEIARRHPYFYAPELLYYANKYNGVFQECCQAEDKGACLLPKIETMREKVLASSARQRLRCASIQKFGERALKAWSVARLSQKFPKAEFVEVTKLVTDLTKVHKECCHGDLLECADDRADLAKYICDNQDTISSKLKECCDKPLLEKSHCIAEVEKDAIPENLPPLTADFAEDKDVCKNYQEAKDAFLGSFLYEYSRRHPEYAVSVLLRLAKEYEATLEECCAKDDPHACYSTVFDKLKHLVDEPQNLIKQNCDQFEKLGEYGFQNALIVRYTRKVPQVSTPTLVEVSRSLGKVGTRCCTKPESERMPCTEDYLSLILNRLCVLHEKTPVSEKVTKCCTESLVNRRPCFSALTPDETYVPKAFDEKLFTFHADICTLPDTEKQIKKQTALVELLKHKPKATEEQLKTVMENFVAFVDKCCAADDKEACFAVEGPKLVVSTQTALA
Chain of Alpha-bungarotoxin (Bungarus multicinctus) (P60615 whole entry, looked up): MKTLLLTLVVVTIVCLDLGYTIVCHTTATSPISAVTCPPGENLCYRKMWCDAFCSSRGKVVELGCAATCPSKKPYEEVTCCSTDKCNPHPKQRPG
Chain of Torsin-1A-interacting protein 1 (Homo sapiens) (Q5JTV8 whole entry, looked up): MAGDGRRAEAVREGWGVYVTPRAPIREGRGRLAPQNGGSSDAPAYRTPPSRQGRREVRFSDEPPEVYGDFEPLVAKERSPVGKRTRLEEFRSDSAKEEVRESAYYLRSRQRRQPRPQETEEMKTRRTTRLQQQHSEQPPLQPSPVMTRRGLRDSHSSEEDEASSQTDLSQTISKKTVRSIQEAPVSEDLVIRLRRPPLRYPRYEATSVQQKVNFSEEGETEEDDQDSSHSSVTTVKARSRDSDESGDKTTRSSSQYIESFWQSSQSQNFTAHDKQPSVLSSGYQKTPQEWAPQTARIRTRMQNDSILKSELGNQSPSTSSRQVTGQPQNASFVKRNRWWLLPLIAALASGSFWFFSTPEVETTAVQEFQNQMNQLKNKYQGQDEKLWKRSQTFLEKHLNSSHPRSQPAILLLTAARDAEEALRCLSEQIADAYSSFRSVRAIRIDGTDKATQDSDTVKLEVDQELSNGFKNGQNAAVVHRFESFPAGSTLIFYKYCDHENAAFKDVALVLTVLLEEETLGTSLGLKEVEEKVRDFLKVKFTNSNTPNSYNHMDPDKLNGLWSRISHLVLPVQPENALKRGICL

For `CN(C)C(=O)[C@@]1(Cc2ccccc2N=[N+]=[N-])N=C(c2ccc(OCCCO)cc2)O[C@H]1c1ccccc1CN=[N+]=[N-]`, the composite z-score was found to be 0.646 in assay [1]; 0.048 in assay [3]; 2.51 in assay [4]; 1.22 in assay [5]; 0.13 in assay [6]; 0.721 in [7]. In addition, the composite z-score in assay [8] is 1.78; in [9], 3.11; in [10], 2.96; with Albumin (Bos taurus) it was 0.972; in assay [12], 0.293; in assay [13], 0.215. In addition, the composite z-score in assay [14] was 0.622; in [15] it was 3.13; in assay [16], 1.12; in the assay on Sam68 (KHDRBS1), 1.29; in assay [17], -0.393; in assay [18] it was 1.2. In assay [2], the z-score is -2.12. In addition, the composite Z-score in assay [11] is 0.478 (inactive).
`CN(C)CCCC[C@@H]1NC(=O)[C@@H]2C[C@H](C(=O)NCCCCCNC(=O)CS)[C@H](c3ccc(O)cc3)N2C1=O`: the composite z-score in assay [1] was 0.664; in assay [3], 1.17; in assay [4], 0.0884; in [5], 1.25; in assay [6] it was -0.124; in [7], 0.199. Further, the composite z-score in assay [8] is 0.498; in [9] it was 0.761; in [10] it was 1.65; with Albumin (Bos taurus), 0.885; in [12] it was 0.0261; in assay [13], -0.0976. The composite z-score in [14] turned out to be 0.58; in assay [15], 1.18; in [16], 0.24; in the assay with Sam68 (KHDRBS1), 0.697; in [17], 1.07; in assay [18], 1.15. Also, the z-score in assay [2] came out at 0.873. Further, the composite Z-score in [11] is 0.0077 (inactive).
`C=C(COC)/C(=C/C[C@@H](OC(C)=O)c1cccc(OCCO)c1)c1cc(C(=O)OC)ccc1OC`: the composite z-score is -0.307 in assay [1]; -0.357 in assay [3]; -0.39 in assay [4]; -0.0115 in [5]; -0.091 in assay [6]; -0.0289 in [7]. The composite z-score is 0.717 in [8]; 0.505 in [9]; -1.07 in assay [10]; -0.458 in the assay with Albumin (Bos taurus); -0.0729 in [12]; -0.125 in assay [13]. The composite z-score was 0.402 in [14]; -0.194 in assay [15]; -0.315 in assay [16]; 0.539 with Sam68 (KHDRBS1); -0.458 in assay [17]; -0.937 in assay [18]. The compound also returned a z-score in assay [2] of -0.72. In addition, the composite Z-score in assay [11] was -0.574 (inactive).
On to `[N-]=[N+]=NCc1ccccc1C[C@@]1(C(=O)N2CCOCC2)N=C(c2ccc(OCCCO)cc2)O[C@@H]1c1ccccc1N=[N+]=[N-]`, for which the composite z-score in assay [1] is 0.425; in [3], -0.139; in assay [4], 2.15; in [5] it was 1.13; in [6], 0.208; in [7] it was 0.412. Further, the composite z-score turned out to be 1.64 in assay [8]; 1.74 in assay [9]; 2.84 in [10]; 1.02 in the assay with Albumin (Bos taurus); 0.402 in [12]; 0.0753 in assay [13]. The composite z-score is 0.771 in assay [14]; 2.48 in assay [15]; 0.358 in [16]; 1.3 in the assay on Sam68 (KHDRBS1); -1.07 in assay [17]; 1.18 in [18]. Further, the z-score in assay [2] is -1.14. Further, the composite Z-score in assay [11] was -0.188 (inactive).
With `[N-]=[N+]=NCc1ccccc1C[C@]1(C(N)=O)N=C(c2ccc(OCCCO)cc2)O[C@H]1c1ccccc1CN=[N+]=[N-]`, the composite z-score was 0.842 in assay [1]; -0.854 in [3]; 1.98 in [4]; 1.12 in assay [5]; 0.0286 in assay [6]; 0.84 in [7]. The composite z-score in [8] stood at 0.653; in [9], 1.32; in assay [10], 1.56; with Albumin (Bos taurus), 1.05; in [12], 0.0254; in assay [13], 0.0256. Moreover, the composite z-score was 0.667 in assay [14]; 2.16 in assay [15]; 0.641 in [16]; 1.31 in the assay with Sam68 (KHDRBS1); -1.12 in assay [17]; 0.991 in assay [18]. For the same compound, the z-score in assay [2] is -2.34. For the same compound, in assay [11], the composite Z-score was -0.469 (inactive).
